# Test results as given in PubChem BioAssay (Tox21).
# Records with an inconclusive call do not appear. Unmarked numbers belong to inactive results. Calls follow the shape of the full dose curve.
# Tested on: not listed separately
# Assay: qHTS assay to identify small molecule antagonists of the estrogen receptor alpha (ER-alpha) signaling pathway - cell viability counter screen (AID 743074);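 also: HEK293 cells carrying ER-alpha-UAS-bla reporter stimulated with 17beta-estradiol; nearly all actives have a fitted effect of over 45% in size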
# Conditions: ERalpha-bla HEK293 viability, CellTiter-Glo luminescence, 18 h; series mostly up to 69.4 µM; activity, negative = cytotoxicity: at the top concentration
# % is scaled to controls: 0 for no effect and ±100 for the full control effect.
row,SMILES,"activity, negative = cytotoxicity"
1,CC1c2ccccc2CN1NC(=O)c1ccc(Cl)c(S(N)(=O)=O)c1 (stereo unspecified),10%
2,CCCCOC(=O)[C@H](C)O,13.1%
3,OC1OCCOC1O (stereo unspecified),23.1%
4,CC(C)(C)NC[C@H](O)COc1cccc2c1CCCC2=O,14.6% [at 32.6 µM]
5,O=C(O)CCCCCC(=O)O,5.55% [at 79.1 µM]
6,C=CCCCCCCCCC(=O)OCCCC,8.58%
7,CCOCCOCC,19.3% [at 79.1 µM]
8,OCC1CCC(CO)CC1 (stereo unspecified),12.3% [at 79.1 µM]
9,CCCCCCCCCCOC(C)=O,24.8%
10,CC(C)CO,24.9% [at 79.1 µM]
11,CC12CCC(C1)C(C)(C)C2O (stereo unspecified),26.8%
12,CC(=O)OC1CCCCC1C(C)(C)C (stereo unspecified),9.53%
13,CC(=O)OCC(=O)Nc1cc(C#N)cc(NC(=O)COC(C)=O)c1Cl,11.6%
14,N#CCC(=O)NN,-5.04%
15,O=C1CCCCO1,-7.82%
16,CCO,10.3% [at 79.1 µM]
17,CC1(C)[C@H]2CC[C@](C)(C2)[C@H]1O,-6.95% [at 79.1 µM]

# Target: Estrogen receptor (Homo sapiens) (UniProt P03372)
# Sequence (P03372 whole entry, looked up): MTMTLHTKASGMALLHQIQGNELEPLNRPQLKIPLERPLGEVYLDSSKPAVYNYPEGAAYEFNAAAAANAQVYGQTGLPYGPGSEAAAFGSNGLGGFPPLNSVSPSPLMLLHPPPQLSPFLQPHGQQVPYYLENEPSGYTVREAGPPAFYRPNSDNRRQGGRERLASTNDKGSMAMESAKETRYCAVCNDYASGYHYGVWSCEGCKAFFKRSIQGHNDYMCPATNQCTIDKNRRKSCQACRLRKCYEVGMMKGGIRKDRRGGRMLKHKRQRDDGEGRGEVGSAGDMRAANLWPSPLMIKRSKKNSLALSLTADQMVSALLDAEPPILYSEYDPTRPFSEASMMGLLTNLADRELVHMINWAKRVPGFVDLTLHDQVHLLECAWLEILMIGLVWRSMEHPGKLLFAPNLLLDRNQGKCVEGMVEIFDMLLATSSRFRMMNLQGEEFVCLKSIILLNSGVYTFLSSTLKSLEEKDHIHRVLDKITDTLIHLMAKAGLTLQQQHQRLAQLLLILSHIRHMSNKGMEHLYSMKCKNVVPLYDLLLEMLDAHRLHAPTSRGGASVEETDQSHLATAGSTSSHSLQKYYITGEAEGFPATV
# Assay: qHTS assay to identify small molecule agonists of the estrogen receptor alpha (ER-alpha) signaling pathway (AID 743075);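 also: HEK293 GripTite cells with ER-alpha and UAS-driven beta-lactamase reporter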
# Conditions: HEK293 ER-alpha-UAS-bla, beta-lactamase FRET ratio, 18 h; series mostly up to 70.1 µM; activation: at the top concentration
row,SMILES,activation
1,COC(=O)c1cccc(Cl)c1,-0.416%
2,CCCCCCCCCCCCCCCCCC#N,-4.9% [at 79.1 µM]
3,CCCCCc1cccc(=O)o1,0.345%
4,Cc1ccc(C(=O)O)cc1[N+](=O)[O-],-2.39%
5,CCC/C=C(\C=O)CC,-0.874%
6,CSc1cnccn1,0.613%
7,CC/C(C)=N\O[Si](C)(O/N=C(\C)CC)O/N=C(\C)CC,-0.8% [at 79.1 µM]
8,CCCSSCCC,-0.809%
9,Cc1ncc([N+](=O)[O-])n1CC(C)O (stereo unspecified),-1.43%
10,C[C@@H](O)C(=O)O,2.36% [at 79.1 µM]
11,COc1ccc2c(c1)c1c3n2CCN(C)C3=NCC1,-0.376%
12,O=C[O][Al]([O]C=O)[O]C=O,-2.48%
13,C/C(CC(C)C)=N\O,2.68%
14,Cn1nnc2c(C(N)=O)ncn2c1=O,-3.2%
15,CC(C)C1OCCN1CCOC(=O)NCCCCCCNC(=O)OCCN1CCOC1C(C)C (stereo unspecified),-0.57%
16,CC(C)Cn1cnc2c1c(=O)n(C)c(=O)n2C,1.02%
17,O=C(NCN1CCOCC1)c1cnccn1,-2.26%

row,SMILES,activation
1,CC1c2ccccc2CN1NC(=O)c1ccc(Cl)c(S(N)(=O)=O)c1 (stereo unspecified),-2.04%
2,CCCCOC(=O)[C@H](C)O,-0.712%
3,OC1OCCOC1O (stereo unspecified),0.874%
4,CC(C)(C)NC[C@H](O)COc1cccc2c1CCCC2=O,0.415% [at 32.9 µM]
5,O=C(O)CCCCCC(=O)O,0.557% [at 79.1 µM]
6,C=CCCCCCCCCC(=O)OCCCC,-1.35%
7,CCOCCOCC,6.4% [at 79.1 µM]
8,OCC1CCC(CO)CC1 (stereo unspecified),-0.523% [at 79.1 µM]
9,CCCCCCCCCCOC(C)=O,0.897%
10,CC(C)CO,-0.74% [at 79.1 µM]
11,CC12CCC(C1)C(C)(C)C2O (stereo unspecified),1.84%
12,CC(=O)OC1CCCCC1C(C)(C)C (stereo unspecified),0.882%
13,CC(=O)OCC(=O)Nc1cc(C#N)cc(NC(=O)COC(C)=O)c1Cl,-2.15%
14,N#CCC(=O)NN,-0.671%
15,O=C1CCCCO1,7.52%
16,CCO,1.25% [at 79.1 µM]
17,CC1(C)[C@H]2CC[C@](C)(C2)[C@H]1O,0.663% [at 79.1 µM]
